The results in this text go back to PubChem BioAssay.

Assay [1] relates to Plasmodium falciparum Sir2 (PF13_0152, Sir2A). As to the kind of experiment: Plasmodium falciparum Sir2A binding compounds – biochemical, small-molecule microarray, 635 nm fluorescence, primary screen (AID 1098).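 Also: score merges spot fluorescence intensity with its signal-to-noise ratio.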 To be noted: fluorescence 635 nm, higher = more signal.
Assay [2] in a line: probe aDKK1 binding to arrayed compounds – biochemical, biotinylated probe, 635/667 nm fluorescence, primary screen (AID 1099).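 Also: score merges 667nm spot fluorescence with signal to noise across triplicate slides.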 Particulars: small-molecule microarray, higher = more signal.
Assay [3] is described as follows: probe aCHRDL2 binding to arrayed compounds – biochemical, biotinylated probe, 635/667 nm fluorescence, primary screen (AID 1100). To be noted: small-molecule microarray, higher = more signal.
A short description of assay [4]: change in splice reporter luminescence, either direction, cell-based, HEK293, spliceosome inhibition project, primary screen (AID 1101).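 Also: HEK293 cells carrying a splicing-competent luciferase reporter gene; test concentration not given here.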 Particulars: HEK293 splicing luciferase reporter, 24 h, higher = more signal, called active from +8 up or from −8 down. On the technique in general: In a reporter assay the amount or activity of a reporter protein is the signal.
Assay [5] concerns the target Fibroblast growth factor 10 (Homo sapiens) (UniProt O15520). As to the kind of experiment: compounds binding fibroblast growth factor 10 – biochemical, small-molecule microarray, 635 nm fluorescence, primary screen (AID 1102). To be noted: FGF10 binding, fluorescence 635 nm, higher = more signal.
Assay [6] deals with glycogen synthase kinase-3 (GSK3A per assay name; protocol says GSK3B). As to the kind of experiment: compounds binding glycogen synthase kinase-3 – biochemical, small-molecule microarray, 635 nm fluorescence, GSK3A, primary screen (AID 1103). Also: the record names both GSK3A and GSK3B. Particulars: fluorescence 635 nm, higher = more signal.
The target in assay [7] is Epidermal growth factor receptor (Homo sapiens) (UniProt P00533). Briefly: compounds binding epidermal growth factor receptor – biochemical, small-molecule microarray, 635 nm fluorescence, primary screen (AID 1104).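 Also: score merges 667 nm emission intensity with spot signal to noise over triplicate slides.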 To be noted: EGFR binding, higher = more signal.
In assay [8] the target is Follistatin-related protein 3 (Homo sapiens) (UniProt O95633). As to the kind of experiment: compounds binding follistatin-related protein 3 – biochemical, small-molecule microarray, 635 nm fluorescence, primary screen (AID 1105).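 Also: score merges emission near 667 nm and signal to noise per printed spot across three slides.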 Particulars: FSTL3 binding, higher = more signal.
Assay [9] concerns the target Dickkopf-related protein 1 (Homo sapiens) (UniProt O94907). Briefly: small molecules binding DKK1 protein – biochemical, small-molecule microarray, 635 nm fluorescence scan, primary screen (AID 1106).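 Also: score merges emission near 667 nm with signal to noise over three replicate slides.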 To be noted: higher = more signal.
Assay [10] deals with Inhibin beta A chain (activin A). Briefly: small molecules binding activin A – biochemical, small-molecule microarray, 635 nm fluorescence scan, primary screen (AID 1107).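 Also: mouse activin A protein probed at 4.33 µg/mL on printed slides; score merges bound-protein fluorescence near 667 nm with spot signal-to-noise.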 To be noted: INHBA, higher = more signal.
For assay [11], the system named is Human papillomavirus type 1a protein E7 (residues 44-93). As to the kind of experiment: small molecules binding HPV E7 44-93 – biochemical, small-molecule microarray, residues 44-93, 635 nm fluorescence, primary screen (AID 1108).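 Also: E7 fragment applied at 1 µg/mL in TBST for 1 h at 4 C; score combines spot fluorescence with its signal to noise ratio.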 Particulars: fluorescence 635 nm, higher = more signal.
Assay [12] is described as follows: hepatitis C replication reporter changes, two-sided – Huh7 cells, luciferase reporter, HCV replication inhibitor project, primary screen (AID 1109).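 Also: huh7 hepatoma cells harbouring a luciferase neomycin HCV replicon reporter; luciferase luminescence as measure of HCV replicon replication; test concentration not given here.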 To be noted: Huh7 HCV replicon luciferase reporter, 48 h; higher = more signal.
Assay [13] deals with Left-right determination factor 2 (Homo sapiens) (UniProt O00292). As to the kind of experiment: small molecules binding LEFTY2 protein – biochemical, small-molecule microarray, 635 nm fluorescence scan, primary screen (AID 1110). Particulars: higher = more signal.
For assay [14], the target named is Calmodulin-1 (Homo sapiens) (UniProt P0DP23). Briefly: small molecules binding calmodulin-1 with EGTA – biochemical, small-molecule microarray, Cy5-labelled CALM1, profiling panel (AID 1111).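 Also: labelled calmodulin applied in Tris saline Tween buffer holding calcium plus EGTA and DTT.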 Particulars: Cy5-CALM1 binding fluorescence, higher = more signal.
The target is the same in assay [15]. Briefly: small molecules binding Ca-loaded calmodulin-1 – biochemical, small-molecule microarray, Cy5-labelled CALM1, plus calcium, artefact control for SMM control-protein annotation, profiling panel (AID 1112).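 Also: score merges spot fluorescence with signal to noise from triplicate slides.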 To be noted: Cy5-CALM1 binding fluorescence, higher = more signal.
Assay [16] in a line: probe aWnt5a binding to arrayed compounds – biochemical, biotinylated probe, 635/667 nm fluorescence, primary screen (AID 1113).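 Also: score merges 667 nm fluorescence intensity with signal-to-noise per printed feature.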 Particulars: small-molecule microarray, higher = more signal.
Assay [17] can be described thus: probe aShh binding to arrayed compounds – biochemical, biotinylated probe, 635/667 nm fluorescence, primary screen (AID 1114).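 Also: probe is biotin-labelled aShh protein from a stem cell growth factor screen; measures binding of labelled protein to compounds printed on the slide; score merges feature fluorescence at 667 nm with signal-to-noise.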 Particulars: small-molecule microarray, higher = more signal.
Assay [18] can be described thus: probe aNog binding to arrayed compounds – biochemical, biotinylated probe, 635/667 nm fluorescence, primary screen (AID 1115).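 Also: probe is biotinylated aNog protein used at 0.15 µg/mL for 1 h at 4 C; z-score combines 667 nm fluorescence of each spot with its signal to noise.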 To be noted: small-molecule microarray, higher = more signal.
The target in assay [19] is Torsin-1A-interacting protein 1 (Homo sapiens) (UniProt Q5JTV8). As to the kind of experiment: compound microarray binding of lysate hLAP1 – cell lysate, small-molecule microarray, COS7 lysate, 635/667 nm fluorescence, primary screen (AID 1116). To be noted: 635 nm fluorescence, higher = more signal.
In assay [20] the target is Alpha-bungarotoxin (Bungarus multicinctus) (UniProt P60615). As to the kind of experiment: compounds binding labelled alpha-BTX control protein – biochemical, small-molecule microarray, Alexa647 label, 635/667 nm fluorescence, artefact control for SMM control protein annotation, profiling panel (AID 1117). To be noted: alpha-BTX-A647 binding fluorescence, higher = more signal.

The structures appear in SMILES notation. Active and inactive are the calls of the source.

Sequence of Alpha-bungarotoxin (Bungarus multicinctus) (P60615 whole entry, looked up): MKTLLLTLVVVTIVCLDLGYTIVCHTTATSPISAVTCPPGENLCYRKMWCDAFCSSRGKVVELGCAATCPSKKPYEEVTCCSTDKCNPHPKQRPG
Sequence of Epidermal growth factor receptor (Homo sapiens) (P00533 whole entry, looked up): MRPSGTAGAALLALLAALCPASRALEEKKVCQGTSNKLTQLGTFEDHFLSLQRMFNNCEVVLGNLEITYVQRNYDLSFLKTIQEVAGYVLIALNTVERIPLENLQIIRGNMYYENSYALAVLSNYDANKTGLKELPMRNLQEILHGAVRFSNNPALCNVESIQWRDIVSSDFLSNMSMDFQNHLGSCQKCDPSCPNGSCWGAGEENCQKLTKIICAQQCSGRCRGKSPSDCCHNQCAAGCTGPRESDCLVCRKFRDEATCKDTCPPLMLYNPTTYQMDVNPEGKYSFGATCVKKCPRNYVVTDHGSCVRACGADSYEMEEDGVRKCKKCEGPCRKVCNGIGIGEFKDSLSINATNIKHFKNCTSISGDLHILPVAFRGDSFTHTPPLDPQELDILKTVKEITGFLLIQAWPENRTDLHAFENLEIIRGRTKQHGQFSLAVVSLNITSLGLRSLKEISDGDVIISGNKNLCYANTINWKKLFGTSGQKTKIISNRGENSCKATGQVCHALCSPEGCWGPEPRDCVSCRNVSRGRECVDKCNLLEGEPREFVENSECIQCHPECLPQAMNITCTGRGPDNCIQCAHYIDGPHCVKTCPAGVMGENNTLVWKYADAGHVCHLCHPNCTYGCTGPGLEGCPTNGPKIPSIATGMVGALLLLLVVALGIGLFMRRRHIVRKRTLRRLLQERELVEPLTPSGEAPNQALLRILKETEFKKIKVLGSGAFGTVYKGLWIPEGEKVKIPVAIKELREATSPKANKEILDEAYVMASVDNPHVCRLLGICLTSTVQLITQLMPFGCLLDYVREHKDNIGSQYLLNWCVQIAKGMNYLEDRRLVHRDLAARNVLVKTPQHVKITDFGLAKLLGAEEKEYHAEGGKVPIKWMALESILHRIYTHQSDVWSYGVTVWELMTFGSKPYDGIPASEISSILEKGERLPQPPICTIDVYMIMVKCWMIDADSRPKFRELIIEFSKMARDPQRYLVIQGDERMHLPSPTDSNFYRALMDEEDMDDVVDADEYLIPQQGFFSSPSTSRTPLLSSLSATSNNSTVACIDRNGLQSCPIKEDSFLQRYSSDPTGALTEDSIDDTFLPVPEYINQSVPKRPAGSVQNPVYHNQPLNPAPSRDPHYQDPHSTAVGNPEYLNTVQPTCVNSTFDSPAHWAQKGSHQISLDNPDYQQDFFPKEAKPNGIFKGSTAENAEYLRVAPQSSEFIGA
Sequence of Left-right determination factor 2 (Homo sapiens) (O00292 whole entry, looked up): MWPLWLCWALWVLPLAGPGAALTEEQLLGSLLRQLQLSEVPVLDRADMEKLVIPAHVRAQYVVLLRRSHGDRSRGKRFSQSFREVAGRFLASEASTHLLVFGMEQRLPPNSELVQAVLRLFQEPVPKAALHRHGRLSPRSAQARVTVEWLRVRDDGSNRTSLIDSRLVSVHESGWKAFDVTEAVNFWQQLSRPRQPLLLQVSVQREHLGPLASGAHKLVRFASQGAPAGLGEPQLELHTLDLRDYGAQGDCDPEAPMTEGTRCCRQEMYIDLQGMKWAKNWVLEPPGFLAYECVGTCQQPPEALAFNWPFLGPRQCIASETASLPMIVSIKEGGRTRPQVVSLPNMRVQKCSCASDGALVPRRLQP
Sequence of Dickkopf-related protein 1 (Homo sapiens) (O94907 whole entry, looked up): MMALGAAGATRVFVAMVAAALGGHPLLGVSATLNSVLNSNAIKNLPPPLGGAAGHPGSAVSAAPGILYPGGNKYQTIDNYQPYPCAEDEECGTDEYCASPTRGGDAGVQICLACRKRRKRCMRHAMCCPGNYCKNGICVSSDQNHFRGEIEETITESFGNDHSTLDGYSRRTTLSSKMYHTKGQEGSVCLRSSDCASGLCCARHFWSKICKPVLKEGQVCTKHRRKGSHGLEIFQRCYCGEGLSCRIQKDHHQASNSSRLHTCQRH
Sequence of Follistatin-related protein 3 (Homo sapiens) (O95633 whole entry, looked up): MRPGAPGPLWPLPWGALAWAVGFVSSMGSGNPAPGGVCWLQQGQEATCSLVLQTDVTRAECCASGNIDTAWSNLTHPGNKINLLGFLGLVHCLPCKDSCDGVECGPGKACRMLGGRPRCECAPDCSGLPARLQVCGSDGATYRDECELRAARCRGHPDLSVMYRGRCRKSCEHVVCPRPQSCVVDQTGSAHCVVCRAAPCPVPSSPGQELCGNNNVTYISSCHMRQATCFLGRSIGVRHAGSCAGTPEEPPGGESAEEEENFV
Sequence of Fibroblast growth factor 10 (Homo sapiens) (O15520 whole entry, looked up): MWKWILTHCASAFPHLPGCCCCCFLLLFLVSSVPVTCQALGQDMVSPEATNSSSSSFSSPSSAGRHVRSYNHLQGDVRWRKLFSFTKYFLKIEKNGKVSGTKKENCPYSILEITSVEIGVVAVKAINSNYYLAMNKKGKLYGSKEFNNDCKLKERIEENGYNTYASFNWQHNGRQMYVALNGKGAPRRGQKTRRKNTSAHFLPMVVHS
Sequence of Torsin-1A-interacting protein 1 (Homo sapiens) (Q5JTV8 whole entry, looked up): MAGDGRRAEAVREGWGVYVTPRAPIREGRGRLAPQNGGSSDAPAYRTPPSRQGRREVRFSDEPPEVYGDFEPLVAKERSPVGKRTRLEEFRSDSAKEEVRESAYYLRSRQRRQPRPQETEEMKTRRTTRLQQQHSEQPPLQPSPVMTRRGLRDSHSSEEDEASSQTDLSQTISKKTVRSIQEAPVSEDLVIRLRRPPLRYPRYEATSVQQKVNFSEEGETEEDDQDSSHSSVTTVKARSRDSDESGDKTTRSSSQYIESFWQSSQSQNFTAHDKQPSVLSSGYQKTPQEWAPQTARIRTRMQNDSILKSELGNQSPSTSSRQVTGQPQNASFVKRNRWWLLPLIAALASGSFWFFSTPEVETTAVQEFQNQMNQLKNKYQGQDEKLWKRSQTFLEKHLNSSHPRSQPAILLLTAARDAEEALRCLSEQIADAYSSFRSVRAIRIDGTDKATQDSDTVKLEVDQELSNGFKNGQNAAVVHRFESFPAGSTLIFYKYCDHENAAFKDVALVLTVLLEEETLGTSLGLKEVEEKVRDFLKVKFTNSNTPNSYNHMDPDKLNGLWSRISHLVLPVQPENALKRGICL

Turning to `COC(=O)[C@@]1(Cc2ccc(F)cc2)[C@H]2c3cc(C(=O)N4CCCC4)n(CCc4c[nH]c5ccc(OC)cc45)c3C[C@H]2CN1C(=O)c1ccccc1`, the composite z-score in [1] worked out at 1.03; in assay [2] it was 1.6; in assay [3], 1.01; in [5], 1.53; in assay [6] it was 1.18; in assay [7] it was 0.763. Moreover, the composite z-score was found to be 0.735 in [8]; 0.0605 in [9]; 1.06 in assay [10]; 1.4 in [11]; 0.474 in assay [13]; 1.92 in assay [14]. In addition, the composite z-score in assay [15] came out at 0.878; in assay [16], 1.19; in assay [17] it was 1.17; in assay [18] it was 2.98; in [19], 0.781; in assay [20] it was 1.23. The z-score in [4] was -3.28 (inactive); in assay [12], -2.22.

Turning to `CCOc1cc(C(O)C2C=CC3C(=O)N(C)C(=O)C3N2N2CCCCC2)ccc1O` (stereo not given), the composite z-score was 1.56 in assay [1]; 0.637 in [2]; 0.101 in assay [3]; 0.264 in assay [5]; -0.37 in assay [6]; 0.287 in assay [7]. The composite z-score was 0.276 in [8]; 0.164 in [9]; 0.898 in assay [10]; 0.0912 in assay [11]; 0.298 in [13]; -0.0003 in assay [14]. Also, the composite z-score in assay [15] is -0.393; in assay [16] it was 0.0173; in assay [17] it was 0.199; in assay [18], 0.243; in assay [19], -0.283; in assay [20], 0.676. The results for the z-score in [4] and in assay [12] were 0.377 (inactive) and 0.403, respectively.

For the compound `CC(C)(C)OC(=O)CC[C@]1(C(=O)O)N=C(c2ccc(OCCCO)cc2)O[C@H]1c1ccccc1`, the composite z-score in [1] was 1.14; in assay [2], 0.191; in assay [3], 0.542; in assay [5], -0.272; in [6], -0.406; in assay [7], -0.329. The composite z-score in assay [8] was -0.121; in assay [9], -0.517; in [10], 0.734; in assay [11], 0.138; in assay [13], -0.369; in [14], 0.76. The composite z-score in [15] is 1.05; in assay [16], -0.096; in assay [17] it was -0.0769; in assay [18], -0.172; in [19], 0.0522; in [20], 0.574. In addition, the z-score in assay [4] was -1.32 (inactive); in assay [12], -0.733.

Turning to `C=C(/C(=C/C[C@@H](OC(=O)c1ccncc1)c1ccc(OCCO)cc1)c1cc(C(=O)OC)ccc1OC)C(C)C`, the composite z-score in assay [1] is 0.596; in [2], -0.354; in [3] it was -0.338; in [5], 0.426; in [6], 0.284; in [7], 0.325. Besides, the composite z-score is 0.609 in [8]; -0.0107 in assay [9]; 0.309 in assay [10]; 1.38 in [11]; -0.0398 in assay [13]; 0.356 in assay [14]. Besides, the composite z-score in assay [15] is -0.252; in [16] it was -0.0721; in [17] it was -0.138; in assay [18], -0.45; in [19], 0.637; in assay [20] it was 0.249. Besides, the z-score was -0.432 (inactive) in assay [4] and -1.88 in assay [12].

With `[N-]=[N+]=Nc1ccccc1[C@H]1OC(c2ccc(OCCCO)cc2)=N[C@@]1(CCS(=O)(=O)c1ccccc1)C(=O)N1CCCCC1`, the composite z-score came out at 1.37 in [1]; 1.27 in assay [2]; 1.27 in [3]; 0.354 in assay [5]; 0.797 in [6]; 0.0374 in assay [7]. Also, the composite z-score is 0.801 in [8]; -0.44 in assay [9]; 1.38 in [10]; 1.44 in assay [11]; -0.149 in assay [13]; 1.48 in [14]. Further, the composite z-score in assay [15] is 0.956; in assay [16], -0.0165; in [17] it was 0.184; in [18], 0.0127; in assay [19], 1.27; in assay [20], 2.21. The figures for the z-score in [4] and in assay [12] were -1.21 (inactive) and -1.05, respectively.

As to `O=C1O[C@@H](c2ccccc2)[C@@H](c2ccccc2)N2[C@@H](c3ccc(O)cc3)[C@]3(C(=O)Nc4ccc(C#CCCO)cc43)[C@@H](C(=O)NC[C@H](O)c3ccccc3)[C@H]12`, the composite z-score in assay [1] was -0.029; in assay [2] it was -0.301; in assay [3] it was 0.785; in [5] it was -1.01; in [6] it was -0.375; in assay [7], -0.637. Besides, the composite z-score is -0.802 in assay [8]; -1.26 in [9]; -0.926 in assay [10]; 0.334 in assay [11]; -1.87 in [13]; -0.282 in assay [14]. In addition, the composite z-score in assay [15] is 0.374; in assay [16] it was -0.243; in [17] it was 0.057; in [18], 1.4; in assay [19], -0.138; in [20], -0.588. The z-score in [4] was 0.0041 (inactive); in assay [12], 0.0035.
